Shown are actives, neighbours in structure and some others; about 21% of the full set was active somewhere.
Pf growth 96h: Primary qHTS for delayed death inhibitors of the malarial parasite plastid, 96 hour incubation. P. falciparum luciferase reporter growth, 96 h. Potency, µM (series often up to 28.7 µM), hits mostly inhibitors. actives 6.9% (n = 320,000)
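Plates of compound plus infected erythrocytes (2% hematocrit, 0.05% parasitemia final) incubate 96 hours, 37 C, 5% CO2. Detection reagent added; reduced luminescence from the parasites' luciferase reporter flags inhibition.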
AMA1-RON2 inh: qHTS for Inhibitors of AMA1-RON; Towards Development of Antimalarial Drug Lead: Primary Screen; AID 720542, 2013; AlphaScreen AMA1-biotinylated RON2 peptide binding; Potency, µM (highest dose often 58.2 µM), usual class: inhibitors; Plasmodium falciparum AMA1 (3D7) - RON2 peptide interaction; actives 0.2% (n = 360,000); note: nearly all actives have a fitted effect of over 45% in size
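AMA1 (3D7) with his tag at 25 nM final met compounds first, then biotinylated RON2 peptide at 25 nM; detection used donor plus acceptor beads, 10 µg/mL apiece, read by AlphaScreen after 30 min at room temperature.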
Pf growth 48h: Primary qHTS for delayed death inhibitors of the malarial parasite plastid, 48 hour incubation; P. falciparum luciferase growth in erythrocytes, 48 h; Potency, µM (titrated, usually from 28.7 µM), hits mostly inhibitors; actives 5.9% (n = 310,000); AID 504832, 2011
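Cell-based growth assay: transgenic P. falciparum expressing firefly luciferase, cultured in red cells within RPMI 1640 containing 0.5% w/v Albumax, 24 mM bicarbonate and gentamycin. A drop in luciferase activity indicates inhibition.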
Shiga inhibitor: A qHTS for Small Molecule Inhibitors of Shiga Toxin. Vero cells, Shiga toxin protein synthesis inhibition reporter. inhibition, % at 38.7 µM. actives 9.2% (n = 290,000); in the data active = inhibition mostly above about 28%, no sharp cut-off; inactive = mostly below about 43%
CHX counter: Cycloheximide Counterscreen for Small Molecule Inhibitors of Shiga Toxin; cell reporter, cycloheximide protein synthesis inhibition counterscreen; max response, %; actives 12% (n = 300,000); AID 2314, 2010; in the data active = max response mostly above about 13%, no sharp cut-off; inactive = mostly below about 14%; note: read at 38.3 µM for the half of the compounds with a filed dose
HCV inh: qHTS Assay for Inhibitors of Hepatitis C Virus (HCV); Huh7.5.1 HCVcc-Cre infection, luciferase reporter, 44 h; Potency, µM (doses to about 41.8 µM), most hits filed as inhibitors; actives 3.4% (n = 340,000); AID 651820, 2012
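Seed cells (1,000/well) for 4 h; treat with compound and infect with HCVcc-Cre, moi about 0.5. Incubate 44 h, then detect luciferase activity.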
Of the large screens only hits and unclear results are named; the others gave an inactive call; ! = a repeat was not active. Unless noted, calls come from the whole dose curve; as a rule, active = well fitted curve in the direction sought with a large enough effect; inconclusive = small, poorly fitted or top-dose-only effect, or another doubt; inactive = no such curve, though single readings can be large; an effect the other way counts as inactive or inconclusive.

CN(C)CCNc1nc2sc3c(c2c(=O)n1-c1ccc(F)cc1)CCCCC3	Pf growth 96h inconclusive, Pf growth 48h 10.4µM, HCV inh inconclusive
Cc1oc(C(C)(C)C)c(CN2CCOCC2)c1C(=O)O	none
COc1ccc(CNC(=O)Cn2c(=O)n(CCC(=O)N3CCCCC3)c(=O)c3sccc32)cc1	none
COc1ccc(N(CC(=O)NCc2ccccc2)S(C)(=O)=O)cc1	Shiga inhibitor 52, CHX counter 31
CCOc1ccc(CNC(c2ccccc2)c2ccccc2)cc1	none
O=c1[nH]c(=O)n(Cc2ccccc2)c2c1CCC2	none (no result: Pf growth 96h)
Cc1oc(-c2cccc(Cl)c2)nc1CN1CCC(C(=O)NCCCN2CCCC2=O)CC1	Pf growth 96h 11.7µM (no result: Pf growth 48h)
COCCNC(=O)CN1N=C(c2ccc(OC)cc2)CCC1=O	none
Nc1c(Br)cc2c([nH]c(=O)c3ccccc32)c1Br	HCV inh inconclusive (no result: Pf growth 96h, Pf growth 48h, Shiga inhibitor, CHX counter)
C/C(=N/NC(=O)c1ccccc1O)c1ccc(N2C(=O)C3CCCCC3C2=O)cc1 (configuration not stated)	Shiga inhibitor 56, CHX counter 22
O=C(Nc1cccc(Cl)c1N1CCCCC1)c1ccc(N2CCOCC2)c([N+](=O)[O-])c1	Pf growth 96h 6.6µM
CC(=O)Oc1c(I)cc(I)cc1C(=O)Nc1ccc(Cl)cc1	Pf growth 96h inconclusive, CHX counter 24, HCV inh inconclusive
CC(=NNC(=O)c1ccncc1)c1cc(Cl)ccc1Cl	none (no result: Pf growth 96h, Pf growth 48h, Shiga inhibitor, CHX counter)
CCN(C(=O)COC(=O)CNC(=O)c1ccc(C)s1)c1ccccc1	none
Cc1ccn(CCC(=O)N2CCCC(CCC(=O)NCc3ccc(F)c(F)c3)C2)n1 (configuration not stated)	Pf growth 96h 11.7µM
CN(c1nc(-c2ccc(Br)cc2)cs1)C1CCS(=O)(=O)C1 (configuration not stated)	CHX counter 19, HCV inh inconclusive
CC(=O)N1CCN(S(=O)(=O)c2cccc(C(=O)N(Cc3ccccc3)c3cccc(C)c3)c2)CC1	Pf growth 96h 8.28µM, Pf growth 48h inconclusive (no result: Shiga inhibitor, CHX counter)
COc1ccc(C2=C(C=C(C#N)C#N)C(c3ccccc3C)c3ccccc3O2)cc1OC (configuration not stated)	Pf growth 96h inconclusive, Pf growth 48h 9.28µM, HCV inh inconclusive
COc1cccc(CNC(=O)CCC2CCCN(C3CCOCC3)C2)c1 (configuration not stated)	Pf growth 96h inconclusive
O=C(Cc1ccc(S(=O)(=O)N2CCOCC2)s1)NCCOc1ccccc1	none (no result: Shiga inhibitor, CHX counter)
CC(Oc1ccccc1)C(=O)N=Nc1c(O)[nH]c2ccc([N+](=O)[O-])cc12 (configuration not stated)	AMA1-RON2 inh 32µM
COc1ccc(-c2cn3c(C)c(C(=O)Nc4ccncc4)sc3n2)cc1	Pf growth 96h inconclusive, HCV inh 4.47µM (no result: Pf growth 48h)
COC(=O)c1ccc(NC(=O)Cn2nc(C(=O)Nc3ccc(C)cc3)ccc2=O)cc1	Pf growth 96h inconclusive
CC(C)c1onc(C(=O)N2CCN(c3ccc(F)cc3)CC2)c1[N+](=O)[O-]	Pf growth 96h inconclusive, Pf growth 48h inconclusive
CCOC(=O)C1=C(C)Nc2ccccc2S1	Shiga inhibitor 31.1, CHX counter 23.2
Cc1cccc(OCc2nnc(SCC(=O)N(C(C)C)C(C)C)n2Cc2ccco2)c1C	Pf growth 96h inconclusive, Pf growth 48h 11.7µM
C/C(=N\OCC(=O)OCC(=O)NC(=O)c1ccccc1)c1ccc2c(c1)OCO2	none (no result: Shiga inhibitor, CHX counter)
CCOc1ccc(-c2nnc(N)o2)cc1	none (no result: Pf growth 96h)
CC(=O)N1CCN(C(=O)c2cc3c(s2)CCCC3)CC1	none (no result: Pf growth 96h, Pf growth 48h, Shiga inhibitor, CHX counter)
CSCCC(NC(=O)c1ccco1)C(=O)NCCc1ccc(Cl)cc1 (configuration not stated)	none (no result: Pf growth 96h, Pf growth 48h, Shiga inhibitor, CHX counter)
O=C(N/N=C/c1cccc(OCc2ccccc2)c1)c1ccc(Br)cc1	HCV inh inconclusive
Nc1ncnc(Oc2ccccc2F)c1[N+](=O)[O-]	none
Cc1ccc(C(CNS(=O)(=O)c2cc(F)ccc2F)N2CCN(C)CC2)cc1 (configuration not stated)	Pf growth 48h inconclusive, HCV inh inconclusive (no result: Shiga inhibitor, CHX counter)
O=C(Nc1ccc2c(c1)OCO2)C1CC(=O)N(c2ccc(F)cc2)C1 (configuration not stated)	Pf growth 96h inconclusive
Cc1occc1C(=O)NNC(=S)NCc1ccc(Cl)cc1	CHX counter 27.8
C=CCNc1sc(C(=O)c2cccs2)c(N)c1C#N	Pf growth 96h inconclusive
COc1ccc(NC(=O)c2cc3ccccc3o/c2=N\NS(=O)(=O)c2ccc(C)cc2)cc1	Pf growth 96h inconclusive, Shiga inhibitor 100, CHX counter 48
CCn1nccc1C(=O)Nc1ccc(Cl)cn1	Shiga inhibitor 70.2, CHX counter 59.9 (no result: Pf growth 48h)
COc1cccc(/C(O)=C2/C(=O)C(=O)N(CCN(C)C)C2c2ccccn2)c1 (configuration not stated)	Pf growth 96h inconclusive
CCOC(=O)/C(=N\Nc1cc(Cl)ccc1Cl)N1CCN(CC)CC1	Pf growth 96h 3.3µM, Pf growth 48h inconclusive, HCV inh inconclusive
C/C(=N\Nc1ccc2nncn2n1)c1cccs1	CHX counter 40.6
O=C1CCN(Cc2ccc(Cl)cc2Cl)C(=O)N1	none (no result: Pf growth 96h, Pf growth 48h, Shiga inhibitor, CHX counter)
N/C(=N\OC(=O)Cc1ccccc1)c1ccc([N+](=O)[O-])cc1	Shiga inhibitor 42, CHX counter 30
O=C(c1ccc(F)cc1F)N1CCCN(c2nc(-c3ccccc3)ns2)CC1	none
Cc1cc(C)n2nc(SCC(=O)NC3CCCCC3)nc2n1	Pf growth 96h 13.1µM
CC[C@H](C)[C@H](N)C(=O)N[C@@H](CC(N)=O)C(=O)N1CCC[C@H]1C(=O)N[C@H](C(=O)N[C@@H](Cc1ccc(O)cc1)C(=O)N[C@@H](CCCN=C(N)N)C(=O)N[C@@H](CC(C)C)C(=O)N[C@@H](CCCN=C(N)N)C(=O)N[C@@H](Cc1ccc(O)cc1)C(N)=O)[C@@H](C)CC	none (no result: Pf growth 96h, AMA1-RON2 inh, Pf growth 48h, HCV inh)
Cc1cc(C)c2nc(Cl)c(Cl)nc2c1	none
CC(/C=C/c1ccccc1F)=N\NC(=O)C(C)C	Shiga inhibitor 41.9, CHX counter 35.1
O=C(/C=C/c1ccco1)c1cccnc1	Pf growth 96h inconclusive (no result: Pf growth 48h)
O=C(Cn1cnc([N+](=O)[O-])n1)c1ccc(O)c(O)c1	Pf growth 48h inconclusive
Cc1nc(N2CCCCC2)sc1C(=O)c1cccc([N+](=O)[O-])c1	AMA1-RON2 inh inconclusive, Pf growth 48h inconclusive, Shiga inhibitor 84, CHX counter 37, HCV inh inconclusive
O=C1CSC(=S)N1c1cccc(F)c1	Pf growth 96h 10.4µM
Cc1cc(-c2ccc(C(C)C)c(S(=O)(=O)N3CCC(C)CC3)c2)on1	Pf growth 96h inconclusive, Pf growth 48h 11.7µM
